Where “and” joins values, the source holds several entries; their conditions need not be identical. Equal entries are not always repeated. Results filed as inconclusive are left out. Values without a mark were called inactive. Calls of active or inactive are those of the source. Calls follow the shape of the dose curve; as a rule, active = well fitted curve in the direction sought with a large enough effect; inconclusive = small, poorly fitted or top-dose-only effect, or another doubt; inactive = no such curve, though single readings can be large; an effect the other way counts as inactive or inconclusive.

This passage reports Potency and activity (max response) results from PubChem BioAssay (NCATS).

A short description of experiment [1]: Viability qHTS for spleen associated tyrosine kinase inhibitor (SYKi) naive MV4-11 cells (AID 1963823). Also: nearly all actives have a fitted effect of over 40% in size. In short, it runs like this: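 Luminescence from CellTiter-Glo, developed 10 min at room temperature, gave viability of MV4-11 cells never exposed to SYK inhibitor. Cells (500/well) had been incubated with compounds for 72 hr under standard culture conditions.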
(qHTS replaces the single test concentration by a dilution series.)

A short description of experiment [2]: Viability qHTS for spleen associated tyrosine kinase inhibitor (SYKi) drug resistant MV4-11 cells (AID 1963824). Also: nearly all actives have a fitted effect of over 35% in size. In short, it runs like this:
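SYK-inhibitor-resistant MV4-11 AML cells were seeded at 500 per well onto compound and cultured 72 hours (37 °C, 5% CO2). CellTiter-Glo was then added, and after 10 min at room temperature, luminescence gave viability.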

Experiment [3] is described as follows: Cellular viability qHTS for adrenocortical cancer (ACC) cell line SW-13 (AID 1963989). Also: nearly all actives have a fitted effect of over 65% in size.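 As to activity (max response): cells grown in serum-free medium with ITS supplement; % is scaled to controls: 0 for no effect and ±100 for the full control effect.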 Conditions: SW-13 ACC cells viability, CellTiter-Glo, 48 h; activity (max response): active compounds read low. In short, it runs like this: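 Luminescent ATP read-out (CellTiter-Glo, 20 min at room temperature) measured metabolically competent SW-13 cells after 48 h compound treatment. Final concentrations spanned up to 46 uM; bortezomib served as positive control.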

A short description of experiment [4]: Cellular viability qHTS for adrenocortical cancer (ACC) cell line NCI-H295R (AID 1963990). Also: nearly all actives have a fitted effect of over 60% in size. In short, it runs like this: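 IC50 and maximal efficacy derive from four-parameter logistic modelling of titration curves, with reads scaled between DMSO-only wells (0%) and doxorubicin hydrochloride (100% inhibition). Compounds spanned up to 46 uM over 48 h.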
Potency is read from the fitted curve at half-maximal effect.

On to `Oc1cc(O)cc(/C=C/c2ccc(O)c(O)c2)c1`, for which the Potency was 5.9 µM (active) and 5.17 µM (active) in experiment [1]; 5.9 µM (active) and 2.59 µM (active) in experiment [2]. The activity (max response) in experiment [3] is -23.2%. In experiment [4], the Potency result was “inactive”.

Take `CCOc1ccc(NS(=O)(=O)c2ccc(N)cc2)nn1`: the Potency result in experiment [1], in experiment [2] and in experiment [4] was “inactive” throughout. In addition, in experiment [3], the activity (max response) is 7.51%.

Turning to `CN1[C@@H]2CCC[C@H]1CC(NC(=O)c1nn(C)c3ccccc13)C2` (some centres undefined), the Potency result in experiment [1], in experiment [2] and in experiment [4] was “inactive” in each case. The activity (max response) in experiment [3] was 2.83%.

As to `COc1ccc(/C=C\c2cc(OC)c(OC)c(OC)c2)cc1O`, the Potency in experiment [1] is 0.0053 µM (active); in experiment [2], 0.0047 µM (active); in experiment [3], 0.01 µM (active); in experiment [4], 0.0089 µM (active).

Turning to `COc1cc(C(=O)NC(N)=Nc2ccc(C)c(NC(=O)c3ccc(-c4ccccc4)cc3)c2)cc(OC)c1OC`, the Potency in experiment [1] was 14.8 µM (active); in experiment [2], 8.33 µM (active); in experiment [3] it was 11.2 µM (active); in experiment [4], 10 µM (active).

As to `COc1cccc2c1C(=O)c1c(O)c3c(c(O)c1C2=O)C[C@@](O)(/C(CO)=N/NC(=O)CCCCCN1C(=O)C=CC1=O)C[C@@H]3O[C@H]1C[C@H](N)[C@H](O)[C@H](C)O1`, the Potency was 0.132 µM (active) in experiment [1], 0.186 µM (active) in experiment [2], 3.55 µM (active) in experiment [3] and 14.1 µM (active) in experiment [4].

For `CN(C)/N=N/c1nc[nH]c1C(N)=O`, the Potency result in experiment [1], in experiment [2] and in experiment [4] was “inactive” each time. For the same compound, in experiment [3], the activity (max response) was 10.5%.

As to `CN1CCN(c2ccc3nc(-c4c(N)c5c(F)cccc5[nH]c4=O)[nH]c3c2)CC1`, the Potency in experiment [1] was 0.0116 µM (active); in experiment [2], 16.4 nM (active) and 18.6 nM (active); in experiment [3], 15.8 µM (active); in experiment [4] it was 17.8 µM (active).

For the compound `CC(=O)N[C@@H](CC(C)C)C(=O)O`, the Potency result in experiment [1], in experiment [2] and in experiment [4] was “inactive” in each case. Moreover, the activity (max response) in experiment [3] was 7.87%.

In the case of `Oc1c(Cl)cc(Cl)c(Cl)c1Cc1c(O)c(Cl)cc(Cl)c1Cl`, the Potency is 8.41 µM (active) in experiment [1], 5.96 µM (active) in experiment [2], 1.84 µM (active) in experiment [3] and 2.06 µM (active) in experiment [4].

Consider `CC1=C2C[C@H]3[C@@H](CC[C@@H]4C[C@H](NS(C)(=O)=O)CC[C@@]43C)[C@@H]2CC[C@@]2(C1)O[C@@H]1C[C@H](C)CN[C@H]1[C@H]2C`, for which the Potency was 9.34 µM (active) in experiment [1], 4.68 µM (active) in experiment [2], 25.1 µM (active) in experiment [3] and 17.8 µM (active) in experiment [4].

For the compound `CCN1CCN(c2cc(-c3ccc(F)cc3)c3c(n2)CCCCCC3)CC1`, the Potency entry in experiment [1], in experiment [2] and in experiment [4] was “inactive” throughout. Besides, in experiment [3], the activity (max response) was -1.29%.

Consider `CC[C@@](C)(Nc1ccnc(-c2c[nH]c3ncccc23)n1)C(=O)NCC(F)(F)F`, for which the results for the Potency in experiment [1] and in experiment [2] were 14.6 µM (active) and 16.4 µM (active), respectively. In experiment [3], the activity (max response) is 0.931%. The Potency result in experiment [4] is “inactive”.

As for `CC(C)(O)c1coc(S(=O)(=O)NC(=O)Nc2c3c(cc4c2CCC4)CCC3)c1`, the Potency result in experiment [1], in experiment [2] and in experiment [4] was “inactive” in each case. In addition, in experiment [3], the activity (max response) was 5.8%.

For the compound `C=CCNC1=C2C[C@@H](C)C[C@H](OC)[C@H](O)[C@@H](C)/C=C(\C)[C@H](OC(N)=O)[C@@H](OC)/C=C\C=C(/C)C(=O)NC(=CC1=O)C2=O`, the Potency in experiment [1] was 0.59 µM (active); in experiment [2], 1.66 µM (active); in experiment [3], 3.55 µM (active); in experiment [4], 10 µM (active).

`C[C@H](CCC(=O)O)[C@H]1CC[C@H]2[C@@H]3C(=O)C[C@@H]4CC(=O)CC[C@]4(C)[C@H]3CC(=O)[C@]12C`: the Potency entry in experiment [1], in experiment [2] and in experiment [4] was “inactive” in each case. For the same compound, in experiment [3], the activity (max response) is 15.5%.

In the case of `CN(C)C/C=C/C(=O)Nc1cc2c(Nc3ccc(F)c(Cl)c3)ncnc2cc1O[C@H]1CCOC1`, the Potency in experiment [1] was 1.48 µM (active); in experiment [2] it was 1.86 µM (active); in experiment [3], 0.891 µM (active); in experiment [4] it was 7.08 µM (active).

As for `CNC(=O)[C@H]1O[C@@H](n2cnc3c(NCc4cccc(I)c4)nc(Cl)nc32)[C@H](O)[C@@H]1O`, the Potency was 14.8 µM (active) in experiment [1] and 8.33 µM (active) in experiment [2]. For the same compound, the activity (max response) in experiment [3] was 2.68%. Further, the Potency entry in experiment [4] was “inactive”.

For `CN(C)CCN(Cc1cccs1)c1ccccn1`, the Potency entry in experiment [1], in experiment [2] and in experiment [4] was “inactive” in each case. Besides, the activity (max response) in experiment [3] was 15.3%.

On to `CN1CCN(Cc2ccc(Nc3ncc(Cl)c(Nc4ccccc4S(=O)(=O)N(C)C)n3)cc2)CC1`, for which the Potency is 0.006 µM (active) in experiment [1], 0.0096 µM (active) in experiment [2], 0.75 µM (active) in experiment [3] and 0.237 µM (active) in experiment [4].

As for `CNC(=O)c1cccc2cc(Oc3ccnc4cc(OCC5(N)CC5)c(OC)cc34)ccc12`, the Potency is 13 µM (active) in experiment [1]; 14.8 µM (active) and 20.6 µM (active) in experiment [2]; 28.2 µM (active) in experiment [3]; 22.4 µM (active) in experiment [4].
